# Bioassay records as filed in PubChem BioAssay.
# The list is not random: actives were taken first. Their share in the collection is about 6.5%.
# HCMV antiviral = human cytomegalovirus inhibition; HFF cells, HCMV-luciferase reporter, 72 h; stronger effect = lower value; activity change, negative = inhibition, % at 57.5 µM; actives 4.5% (n = 410,000); AID 1259415; in the data active means activity change below about -60%; inconclusive means no clear call, values can overlap the other calls; inactive means above about -39%
#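 HFF cells seeded 16 h at 37C, treated with compounds, infected with luciferase-reporter HCMV at MOI 1 PFU/cell; luciferase read at 72 h post infection, normalized to buffer-only and Salinomycin controls.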
# VACV Venus inh = inhibitors of vaccinia virus (Venus reporter) | Vaccinia virus Venus reporter expression, fluorescence | Potency, µM (top dose mostly 36.5 µM), for inactives: top-dose activity change, negative = inhibition, actives largely listed as inhibitors | actives 0.46% (n = 330,000); calls by dose curve; tested in A549 cells; further: potency means the concentration at half of the fitted maximal effect; nearly all actives have a fitted effect of over 30% in size
# Marburg entry inh = Marburg virus entry inhibition | Potency, µM (titrated, usually from 37.8 µM), inactives show top-dose activity change, negative = inhibition, hits mostly inhibitors | actives 1.8% (n = 300,000) | AID 540276 | Marburg virus pseudotyped entry inhibition, cell reporter; calls by dose curve; tested in HEK293 cells; further: potency means the concentration at half of the fitted maximal effect
# VACV mCherry inh = vaccinia inhibition (mCherry reporter) | Potency, µM (doses to about 36.5 µM), for the others: top-dose activity change, negative = inhibition, actives largely listed as inhibitors | AID 720579 | Vaccinia virus mCherry reporter infection, fluorescence | actives 0.63% (n = 310,000); calls by dose curve; tested in A549 cells; further: potency means the concentration at half of the fitted maximal effect; nearly all actives have a fitted effect of over 35% in size
# LASV entry inh = Lassa virus entry inhibition | Potency, µM (top dose mostly 37.9 µM), without a hit: at the top dose activity change, negative = inhibition, most hits filed as inhibitors | AID 540256 | Lassa virus pseudotype entry inhibition, cell reporter | actives 1.2% (n = 300,000); calls by dose curve; tested in HEK293 cells; further: potency means the concentration at half of the fitted maximal effect; nearly all actives have a fitted effect of over 50% in size
# FMDV inh = blocks foot and mouth disease virus; Potency, µM (top dose mostly 57.9 µM), without a hit: at the highest dose activity change, negative = inhibition, actives largely listed as inhibitors; FMDV antiviral cell-based qHTS; AID 1159524; actives 1.2% (n = 410,000); calls by dose curve; tested in HEK293T cells; further: read-out not given here; potency means the concentration at half of the fitted maximal effect; nearly all actives have a fitted effect of over 45% in size
# * hit, by the source's call; i = inactive; u = inconclusive; x = not tested or not shown; [ ] = remark or other dose. On the % scale 0 is the no-effect control and ±100 the full control effect.
SMILES,HCMV antiviral,VACV Venus inh,Marburg entry inh,VACV mCherry inh,LASV entry inh,FMDV inh
CC(C)N1C/C(=C/c2cccnc2)C(=O)/C(=C/c2cccnc2)C1,-37,-9%,4.5µM*,i,13µM*,8.9µM*
Cc1ccc(Cn2c(=N)c(C(=O)NCC3CCCO3)cc3c(=O)n4cccc(C)c4nc32)cc1 (centres undefined),-107*,-9%,u,0%,-10%[46.1 µM],7%
C[C@H]1CN=C(N(C)C)N1CC1CCC(C(C)(C)C)CC1 (some centres undefined),-10,u,x,7.9µM*,x,u
CCOc1ccc(NS(=O)(=O)c2ccc3c(c2)NC(=O)CCS3)cc1,u,-11%,x,-5%,u,0%
CCOC(=O)CCN1C(=O)[C@H]2[C@H]3[C@H](O)[C@H](O)C/C(=N\NC(=O)OCc4ccc(OC)cc4)[C@@H]3CC[C@H]2C1=O,x,x,12%[14.2 µM],x,x,x
COc1cc(OC)c(OC)cc1CN1CCOc2ccc(CN3C[C@@H](C)O[C@@H](C)C3)cc2C1,x,0%,x,-15%,x,-19%
Cc1ccc(F)cc1NC(=O)c1ccc(Cn2nc(N3CCN(c4ccccc4)CC3)ccc2=O)o1,-73*,u,x,u,u,35µM*
COc1ccc(/C=N/NC(=O)c2cccc(OC(F)(F)C(F)F)c2)c(OC)c1OC,23,-7%,23%,-6%,10µM*,-21%
O=C(Cn1ncc2c3ccccc3n(Cc3ccccc3)c2c1=O)NCCc1ccc(Cl)cc1,-69*,u,11%[46.1 µM],u,11%[46.1 µM],-25%
COc1ccc2c(Sc3ccc(Cl)cc3)c(C(=O)N3CCC(C)CC3)[nH]c2c1,36,-10%,22%[46.1 µM],-16%,-28%[46.1 µM],91%
O=C(Nc1ccncc1)Nc1ccc(Cl)cc1,-72*,-15%,3%[46.1 µM],i,5%[46.1 µM],7%
COc1cc(=O)n2c(c1C(=O)NCc1ccc3c(c1)OCO3)CCN(C(=O)c1cccc(F)c1)CC2,x,0%,x,-6%,x,-12%
Cc1ccc(N=CC2=C(O)CC(c3ccccc3Cl)CC2=O)cc1 (centres undefined),45,x,x,x,x,17%
O=C(NCc1cc(F)cc(F)c1)[C@H]1[C@H](CO)[C@H]2Cn3c(cccc3=O)[C@@H]1N2C(=O)c1ccccn1,-10,x,x,x,x,x
O=C(NC(=O)c1ccccc1)Nc1ccccc1,-3,-5%,2.8µM*,0%,u,-44%
COC(=O)C1=C(C)N(Cc2ccco2)C(=O)/C1=C\c1ccc([N+](=O)[O-])cc1,-16,10%,u,-7%,u,22µM*
COc1ccc(C(=O)Nc2nnc(-c3cccs3)s2)cc1,20,-18%,3.2µM*,-29%,u,22%
CN(Cc1ccccc1)C(=O)c1cccc(NC(=O)c2nsc3ccccc23)c1,0,0%,x,-1%,u,-1%
Cc1ccc(C)c(Nc2nc3c(S(=O)(=O)c4ccc(Br)cc4)nnn3c3ccsc23)c1,-95*,u,x,u,u,-16%
CCOC(=O)c1c(NC(=O)CSc2nc3cc(Cl)ccc3c(=O)n2Cc2ccco2)sc(C(=O)N(C)C)c1C,-68*,-12%,u,5%,u,-12%
CN(C)c1cc[n+](CC(=O)Nc2ccc(Cl)cc2)cc1,-89*,x,x,x,x,-36%
Cn1c(/C=C/c2ccc([N+](=O)[O-])o2)nc2ccccc2c1=O,x,u,u,4.5µM*,2.8µM*,25µM*
c1ccc2c(c1)CCN(c1ncnc3c1[nH]c1ccccc13)C2,-66*,x,u,x,u,11µM*
COc1cc(NC(=O)c2cc3ccccc3o2)ccc1NC(=O)c1ccco1,-1,-11%,8%[46.1 µM],-11%,6%,-2%
O=[N+]([O-])c1cc2oc3c(c2c(C=NCc2ccccc2)c1O)CCCC3,21,-2%,8%,-15%,u,0%
SMILES,HCMV antiviral,VACV Venus inh,Marburg entry inh,VACV mCherry inh,LASV entry inh,FMDV inh
C[C@]1(C(=O)CSc2nc3ccccc3[nH]2)CCC(=O)O1,x,x,-1%,x,x,x
OC(CN(c1ccccc1)c1ccccc1)Cn1cnc2ccccc21 (centres undefined),u,u,u,x,-6%,32µM*
COc1cc2ccccc2cc1C(=O)NNC(=O)c1ccccc1O,-91*,x,x,x,x,x
Nc1c(C(=O)c2ccccc2)sc2nsc(SCCN3CCCC3)c12,-91*,u,u,-52%,6.3µM*,-16%
CC(=O)c1cc(-c2ccc(F)cc2)n(CC(=O)NC2CCC(C)CC2)c1C (centres undefined),0,-25%,x,-24%,20%[46.1 µM],19%
CC(C)=CCc1c(-c2ccc(O)cc2O)oc2c3c(cc(O)c2c1=O)OC(C)(C)C=C3,x,-12%,x,1%,x,u
O=C(Nc1ccc(N2CCCCC2)cc1)c1ccc(F)cc1,55,-5%,11µM*,-13%,u,-17%
O=C(/C=C/c1cn(CC(O)CN2CCCCCC2)c2ccccc12)c1ccccc1 (centres undefined),-39,-12%,u,-9%,-26%[46.1 µM],-3%
FC(F)Oc1ccc(-c2csc(NNC3=NCCCCC3)n2)cc1,-16,-13%,u,-7%,u,28µM*
CC(C)(C)OC(=O)N1CCC(c2c(C(=O)N3CCN(c4ccc(Cl)cc4)CC3)cnn2-c2ccc(F)cc2F)CC1,0,u,x,-29%,u,-28%
CCC(COC)NCc1cn(-c2ccc(OC)cc2)nc1-c1cccc(F)c1 (centres undefined),u,-12%,10µM*,-20%,u,u
O=C(CCl)N(c1ccc(Cl)cc1)c1c[nH]c2ccccc12,-105*,13µM*,u,u,u,u
CO/N=C/c1ccc(N2CCN(C(=O)c3cccc(C(F)(F)F)c3)CC2)c([N+](=O)[O-])c1,-22,x,u,x,-2%,u
O=C(Nc1ccccc1F)N1C[C@@H]2[C@H](c3ccccc31)[C@H](CO)N2C(=O)Nc1ccccc1,1,x,x,x,x,x
Cc1ccc(-c2nnc(SCC(=O)N/N=C/c3ccc(C)s3)n2-c2ccc(C)cc2)cc1,-63*,-12%,u,-19%,u,-6%
O=C1NC(=Nc2cccc(Cl)c2)SC1Cc1cccc(Cl)c1Cl (centres undefined),-78*,-16%,-23%,-4%,u,x
Cc1ccc(S(=O)(=O)Nc2ccc(O)c3ccccc23)c(C)c1,u,-16%,u,-20%,-6%,-12%
CCC(C)(C)NC(=O)c1ccc(Sc2nncn2C)c([N+](=O)[O-])c1,18,-13%,5%,-6%,6%,6%
CC(=O)c1ccc(F)c(-c2cc(C)cc3c2OC(CNC(=O)c2csc(C)n2)C3)c1 (centres undefined),x,-15%,x,-19%,x,-17%
O=C(c1cc(-c2ccccc2)n[nH]1)N1CCc2c([nH]c3ccccc23)C1c1ccccn1 (centres undefined),-2,u,5.6µM*,u,u,-30%
COC(=O)C1=C(C)N(CC2CC2)C(=NCc2cccc(C(F)(F)F)c2)N[C@H]1c1ccccc1,x,-25%,x,i,x,u
Fc1ccc(Nc2nc(N3CCOCC3)nc(N3CCOCC3)n2)cc1,0,-20%,7.1µM*,-16%,u,-19%
CCCN(CCC)[C@H]1CCc2c(F)ccc(O)c2C1,x,x,11µM*,x,17%,x
O=C(NC1CCCCC1)C1CCCN(S(=O)(=O)c2ccc(F)cc2)C1 (centres undefined),-81*,-9%,-1%[46.1 µM],-13%,-4%,-13%
